Measured values as given in PubChem BioAssay (Tox21).
Inconclusive results are not listed. A number with no mark means an inactive call. Calls of active or inactive are those of the source. Unless noted, the call rests on the fitted dose curve; in most records, active means well fitted cell-killing curve with a large enough effect in the repeat runs; inconclusive means weak or mixed curves; inactive means no such curve, though single readings can be large or run the other way.

Target: Peroxisome proliferator-activated receptor delta (Homo sapiens) (UniProt Q03181)
Sequence (Q03181 whole entry, looked up): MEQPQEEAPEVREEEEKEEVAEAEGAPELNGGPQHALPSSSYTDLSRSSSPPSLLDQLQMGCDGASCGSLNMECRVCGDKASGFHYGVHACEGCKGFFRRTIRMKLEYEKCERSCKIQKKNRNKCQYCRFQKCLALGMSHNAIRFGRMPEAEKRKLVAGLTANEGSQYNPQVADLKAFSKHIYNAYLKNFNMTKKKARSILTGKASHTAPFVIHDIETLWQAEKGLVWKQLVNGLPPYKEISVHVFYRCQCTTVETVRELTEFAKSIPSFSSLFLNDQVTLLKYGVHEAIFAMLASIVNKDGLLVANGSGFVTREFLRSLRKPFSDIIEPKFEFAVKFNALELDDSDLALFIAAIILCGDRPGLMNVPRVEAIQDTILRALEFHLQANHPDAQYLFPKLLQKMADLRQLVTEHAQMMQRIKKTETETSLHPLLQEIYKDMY
Experiment: qHTS assay to identify small molecule agonists of the peroxisome proliferator-activated receptor delta (PPARd) signaling pathway (AID 743212; calls by dose curve)
Settings: HEK293H PPARd-UAS-bla, beta-lactamase FRET ratio, 17 h; series mostly up to 62.6 µM
Outline: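 Read-out: beta-lactamase FRET fluorescence after 2 h room-temperature incubation with LiveBLAzer B/G substrate. Cells were HEK293H carrying a UAS-bla reporter for PPARd, treated at 37 C with DMSO-dissolved compounds.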
On the % scale 0 is the no-effect control and ±100 the full control effect.

Row | Compound | outcome
1 | OCCC(F)(F)C(F)(F)C(F)(F)C(F)(F)C(F)(F)C(F)(F)F | inactive
2 | CN(C)c1cc(NC(=O)CNC(C)(C)C)c(O)c2c1C[C@H]1C[C@H]3[C@H](N(C)C)C(=O)C(C(N)=O)=C(O)[C@@]3(O)C(=O)C1=C2O | inactive
3 | Cc1ccccc1OCC(=O)O | inactive
4 | CC1(C)CC(N)CC(C)(C)N1 | inactive

Test system: not listed separately
Experiment: qHTS assay to identify small molecule antagonists of the peroxisome proliferator-activated receptor delta (PPARd) signaling pathway - cell viability counter screen (AID 743213); further: nearly all actives have a fitted effect of over 50% in size
Settings: PPARd-bla HEK293H viability, CellTiter-Glo luminescence, 17 h; series mostly up to 62 µM
Outline: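 In this counter screen, HEK293H cells carrying a UAS-beta-lactamase reporter are co-treated with test compounds and 300 nM L165041 (final) for 17 h at 37 C; cell viability is quantified by CellTiter-Glo luminescence.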

Row | Compound | outcome | viability change, negative = cytotoxic
5 | Cc1ccc(OC(=O)CC(C)C)cc1 | inactive | 
6 | CCO/C=C1\N=C(c2ccccc2)OC1=O | inactive | 
7 | CCCCCCCCCCCCCCCCN(C)C |  | 1.6% [at 6.26 µM]
8 | CC[C@@]1(c2ccccc2)NC(=O)N(C)C1=O | inactive | 
9 | O=C(O)P(=O)(O)O | inactive | 
10 | CC1(C)S[C@@H]2[C@H](NC(=O)Cc3ccccc3)C(=O)N2[C@H]1C(=O)O (tested in a mixture with another compound) | inactive | 
11 | CC(CC(=O)Cl)CC(C)(C)C (stereo not given) | inactive | 
12 | Cc1ccc(S(=O)(=O)NC(=O)NN2CC3CCCC3C2)cc1 (stereo not given) | inactive | 
13 | Cc1ccc2cccnc2c1 | inactive | 
14 | CCCC(=O)CC | inactive | 
15 | CN(C)CCCN(C)C |  | 1.43% [at 6.26 µM]
16 | O=Cc1ccc(C(=O)O)cc1 | inactive | 
17 | c1cc2ccc3ccc4ccc5cccc6c(c1)c2c3c4c56 |  | -10.9% [at 2.83 µM]
18 | CC1(C)C(=O)C(C)(C)C1=O | inactive | 
19 | C=C(C)C(=O)OCCCC | inactive | 
20 | C[C@@H]1CC[C@@]2(OC1)O[C@H]1C[C@H]3[C@@H]4CC[C@H]5C[C@@H](O)CC[C@]5(C)[C@H]4CC(=O)[C@]3(C)[C@H]1[C@@H]2C |  | 11.9% [at 6.26 µM]
21 | CCOCCOCCOC(C)=O | inactive | 
22 | CC(O)CCCCn1c(=O)c2c(ncn2C)n(C)c1=O (stereo not given) | inactive | 

Row | Compound | outcome | viability change, negative = cytotoxic
23 | c1coc(Cn2cccc2)c1 | inactive | 
24 | C=COCCCCO | inactive | 
25 | CC/C=C\CCCCCCCCCCOC(C)=O | inactive | 
26 | CCCCCCCCS(=O)(=O)O | inactive | 
27 | CN1C(CCl)Nc2cc(Cl)c(S(N)(=O)=O)cc2S1(=O)=O (stereo not given) | inactive | 
28 | CC(=O)SCC(CC(=O)c1ccc(C)cc1)C(=O)O (stereo not given) | inactive | 
29 | CN(C)c1ccncc1 | inactive | 
30 | O=S(=O)(O)CC(O)CCl (stereo not given) | inactive | 
31 | N[C@H]1C(O)O[C@H](CO)[C@@H](O)[C@@H]1O (stereo not given in full) | inactive | 
32 | C=CCN1CCc2nc(N)sc2CC1 | inactive | 
33 | Cc1ccc(O)c([N+](=O)[O-])c1 | inactive | 
34 | OCCC(F)(F)C(F)(F)C(F)(F)C(F)(F)C(F)(F)C(F)(F)F | inactive | 
35 | CN(C)c1cc(NC(=O)CNC(C)(C)C)c(O)c2c1C[C@H]1C[C@H]3[C@H](N(C)C)C(=O)C(C(N)=O)=C(O)[C@@]3(O)C(=O)C1=C2O | inactive | 
36 | CNCCc1ccccn1 | inactive | 
37 | Cc1ccccc1OCC(=O)O | inactive | 
38 | CCC(C)SSC(C)CC (stereo not given) | inactive | 
39 | CC1(C)CC(N)CC(C)(C)N1 | inactive | 

Target: Peroxisome proliferator-activated receptor delta (Homo sapiens) (UniProt Q03181)
Experiment: qHTS assay to identify small molecule antagonists of the peroxisome proliferator-activated receptor delta (PPARd) signaling pathway (AID 743215; active means well fitted inhibition curve with a large enough effect in the signal ratio in the repeat runs, not every such curve was filed as active; the % refers to the signal ratio;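 further: cells stimulated with agonist L165041 at 300 nM final during compound exposure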)
Settings: HEK293H PPARd-UAS-bla, beta-lactamase FRET ratio, antagonist, 17 h; series mostly up to 62 µM
Outline: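 HEK293H GeneBLAzer PPARd UAS-bla reporter cells; cpd + L165041 300 nM final, 17 h 37 C; LiveBLAzer B/G FRET substrate 2 h RT; fluorescence intensity read-out. Antagonist mode.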

Row | Compound | outcome | ratio activity, negative = inhibition
40 | CCO/C=C1\N=C(c2ccccc2)OC1=O | inactive | 
41 | CCCCCCCCCCCCCCCCN(C)C |  | -0.339% [at 6.26 µM]
42 | O=C(O)P(=O)(O)O | inactive | 
43 | CC1(C)S[C@@H]2[C@H](NC(=O)Cc3ccccc3)C(=O)N2[C@H]1C(=O)O (tested in a mixture with another compound) | inactive | 
44 | Cc1ccc(S(=O)(=O)NC(=O)NN2CC3CCCC3C2)cc1 (stereo not given) | inactive | 
45 | CCCC(=O)CC | inactive | 
46 | CN(C)CCCN(C)C |  | 5.28% [at 6.26 µM]
47 | c1cc2ccc3ccc4ccc5cccc6c(c1)c2c3c4c56 |  | 2.1% [at 2.83 µM]
48 | CC1(C)C(=O)C(C)(C)C1=O | inactive | 
49 | C=C(C)C(=O)OCCCC | inactive | 
50 | C[C@@H]1CC[C@@]2(OC1)O[C@H]1C[C@H]3[C@@H]4CC[C@H]5C[C@@H](O)CC[C@]5(C)[C@H]4CC(=O)[C@]3(C)[C@H]1[C@@H]2C |  | 2.62% [at 6.26 µM]
51 | CCOCCOCCOC(C)=O | inactive | 
52 | CC(O)CCCCn1c(=O)c2c(ncn2C)n(C)c1=O (stereo not given) | inactive | 
53 | CCOC(=O)CC | inactive | 
54 | C=COCCCCO | inactive | 
55 | CC/C=C\CCCCCCCCCCOC(C)=O | inactive | 
56 | CN1C(CCl)Nc2cc(Cl)c(S(N)(=O)=O)cc2S1(=O)=O (stereo not given) | inactive | 
57 | CC(=O)SCC(CC(=O)c1ccc(C)cc1)C(=O)O (stereo not given) | inactive | 
58 | CN(C)c1ccncc1 | inactive | 
59 | N[C@H]1C(O)O[C@H](CO)[C@@H](O)[C@@H]1O (stereo not given in full) | inactive | 
60 | C=CCN1CCc2nc(N)sc2CC1 | inactive | 
61 | Cc1ccc(O)c([N+](=O)[O-])c1 | inactive | 
62 | OCCC(F)(F)C(F)(F)C(F)(F)C(F)(F)C(F)(F)C(F)(F)F | inactive | 
63 | CN(C)c1cc(NC(=O)CNC(C)(C)C)c(O)c2c1C[C@H]1C[C@H]3[C@H](N(C)C)C(=O)C(C(N)=O)=C(O)[C@@]3(O)C(=O)C1=C2O | inactive | 
64 | Cc1ccccc1OCC(=O)O | inactive | 
65 | CC1(C)CC(N)CC(C)(C)N1 | inactive | 
